In ChEMBL document CHEMBL1157539, “Thousands of chemical starting points for antimalarial lead identification” (Nature, 2010):

Experiments:
Type in all cases: functional
[1] = tested on: Plasmodium falciparum; assay: GSK_TCMDC: Inhibition of Plasmodium falciparum 3D7 in whole red blood cells, using parasite LDH activity as an index of growth. Test compounds present at 2uM
[2] = tested on: Plasmodium falciparum; assay: GSK_TCMDC: Inhibition of Plasmodium falciparum Dd2 in whole red blood cells, using parasite LDH activity as an index of growth. Test compounds present at 2uM
[3] = tested on: HepG2; assay: GSK_TCMDC: Percent inhibition of human HepG2 cell line. Test compounds present at 10uM.

Row | Structure (SMILES) | Inhibition [1] [%] | Inhibition [2] [%] | Inhibition [3] [%]
1 | N#Cc1cccc(NC(=O)NC2CCN(CCCCCNC(=O)C3CC3c3ccc(Cl)c(Cl)c3)CC2)c1 (stereo unspecified) | 100 | 0 | 36
2 | O=C(Nc1cccc(OCc2ccccc2)c1)c1ccc(CN2CCC(Cc3ccccc3)CC2)cc1 | 100 | 27 | 41
3 | CC[C@]1(C)C[C@@H](NC(=O)NC(=O)c2ccc(OC)cc2)[C@]2(C)[C@H](C)CC[C@]3(CCC(=O)[C@H]32)[C@@H](C)[C@@H]1OC(=O)NC(=O)c1ccc(OC)cc1 | 100 | 98 | 10
4 | COc1ccc(NC(=O)N2CCN(CCCCCNC(=O)/C=C/c3ccc(C(F)(F)F)cc3)CC2)cc1Cl | 94 | 0 | 25
5 | CS(=O)(=O)CCCNCc1ccc(-c2cc3c(Nc4ccc(OCc5ccccc5)cc4)ncnc3cn2)o1 | 87 | 16 | 10
6 | Cc1ccc(NC(=O)c2ccc3ncccc3c2)cc1OC1CCN(CCC(C)C)C1.O=C(O)C(F)(F)F (stereo unspecified) | 98 | 62 | 5
7 | O=c1cc(NCCCNCc2ccc3c(c2)OC(F)(F)O3)[nH]c2ccccc12 | 100 | 94 | 0
8 | S=C(NCCN1CCOCC1)Nc1ccccc1 | 94 | 1 | 3
9 | Cc1nc(N)nc(N)c1-c1ccc(Br)cc1 | 98 | 1 | 46
10 | COc1ccc2nccc([C@@H](O)CN3CCC(NCc4nc5c(F)cccc5[nH]4)CC3)c2c1.O=C(O)C(=O)O | 100 | 6 | 0
11 | Br.COc1cc(CCON2C(N)=NC(N)=NC2(C)C)cc(OC)c1OC | 93 | 95 | 59
12 | Cc1cccc2nc(-c3cccc(-c4ccc(CNCc5ccc(S(C)(=O)=O)cc5)cc4)c3)[nH]c12.O=C(O)C(F)(F)F | 100 | 98 | 8
13 | COc1ccc2nc(Nc3nc(-c4ccccn4)cs3)sc2c1 | 93 | 94 | 40
14 | CCN(CCCN1CCCCC1)c1nccc(Nc2ccc(Cl)cc2)n1 | 89 | 63 | 19
15 | Cc1csc(-c2nonc2NC(=O)COc2ccccc2C(C)C)n1 | 90 | 85 | 14
16 | CN1CCN(Cc2c(O)ccc3c(=O)c(Oc4ccc(C(C)(C)C)cc4)c(C(F)(F)F)oc23)CC1 | 99 | 88 | 0
17 | FC(F)(F)c1ccc2c(NN=Cc3cccc(Cl)c3)ccnc2c1 | 93 | 59 | 7
18 | COc1ccc(C2CC(=O)C3=C(C2)NC(C)=C(C(=O)OC2CCCC2)C3c2cccc(O)c2)cc1 (stereo unspecified) | 88 | 83 | 0
19 | COc1cccc(OC)c1C(=O)N1CCC2(CC1)C(=O)N(CC(=O)NC1CCCCC1)CN2c1ccccc1 | 92 | 91 | 16
20 | Clc1ccc(/N=C(/NCCCCCCCN/C(=N\c2ccc(Cl)cc2)Nc2ccc(Cl)cc2)Nc2ccc(Cl)cc2)cc1 | 100 | 99 | 100
21 | Clc1ccc(-c2cc(-c3csc(NCCN4CCCCC4)n3)on2)cc1 | 91 | 30 | 81

Row | Structure (SMILES) | Inhibition [1] [%] | Inhibition [2] [%] | Inhibition [3] [%]
22 | COc1cccc(Nc2nc(Nc3cccc(C#N)c3)cc(-c3ccncc3)n2)c1 | 100 | 46 | 28
23 | CCOC(=O)CCCCOc1c(OC)cc(Cc2cnc(N)nc2N)cc1OC | 95 | 0 | 0
24 | COc1ccc2nccc([C@@H](O)CN3CCC(NCc4nc5c(OCc6ccccc6)cccc5[nH]4)CC3)c2c1.O=C(O)C(=O)O | 100 | 34 | 6
25 | Cc1[nH]c(C)c(-c2ccc(-c3cccc(OC(F)(F)F)c3)nc2)c(=O)c1Cl | 98 | 97 | 30
26 | COc1ccc2nccc([C@@H](O)CN3CCC(NCCOc4ccc(F)cc4[N+](=O)[O-])CC3)c2c1.O=C(O)C(=O)O | 99 | 92 | 8
27 | CCC(C)NCc1c(O)ccc2c(CNC(C)CC)c(O)ccc12.Cl (stereo unspecified) | 100 | 31 | 14
28 | CN1CCN(c2ccnc3ccc(NC(=O)Nc4cccc5c(Br)cccc45)cc23)CC1.Cl | 100 | 96 | 7
29 | NCC1CCCN1Cc1cccc(-c2ccc(-c3nc4ccccc4[nH]3)s2)c1.O=C(O)C(F)(F)F (stereo unspecified) | 99 | 66 | 16
30 | O=C(/C=C/c1ccc(Cl)cc1)NCCCCCN1CCC(C(=O)Nc2ccc(Cl)cc2)CC1 | 99 | 0 | 27
31 | CS(=O)(=O)c1ccc(-c2cnc(N)c(-c3ccc(O)cc3)c2)cc1 | 84 | 94 | 38
32 | CC(=O)Nc1ccc(CN2CCC(NC(=O)c3ccc(-c4cccc(C(F)(F)F)c4)s3)CC2)cc1.O=C(O)C(F)(F)F | 100 | 16 | 35
33 | CCCCC(CC)CN1C(=O)C(c2ccccc2)(c2ccccc2)N=C1N.O=CO (stereo unspecified) | 94 | 98 | 32
34 | CCOC(=O)c1ccc(COc2ccc(C)nc2)cc1 | 100 | 0 | 14
35 | Cc1cc2[nH]c(-c3ccc(C(=O)NCCCN4CCN(c5cccc(Cl)c5)CC4)cc3)nc2cc1Cl | 98 | 73 | 1
36 | Cl.NC(=O)c1ccccc1Nc1nc(Nc2cccc(N3CCN(CCO)CC3)c2)ncc1Cl | 95 | 98 | 93
37 | CC(C)CCN(Cc1cncn1Cc1cccc(C(F)(F)F)c1)C(=O)c1cncc(-c2ccccc2)c1 | 100 | 4 | 15
38 | CCC(C)c1ccc(NC(=O)c2ccc(S(=O)(=O)Nc3ccc(OC)c(N4CCN(CC5CC5)CC4)c3)cc2)cc1.O=C(O)C(F)(F)F (stereo unspecified) | 94 | 17 | 24
39 | Clc1ccc2c(NN=Cc3ccco3)ccnc2c1 | 100 | 96 | 3
40 | Cl.NOCCCOc1ccccc1 | 100 | 0 | 20
41 | O=C(N[C@@H](Cc1ccccc1)C(=O)NCCN1CCOCC1)c1ccc(O)c(-c2ccc(Cl)c(Cl)c2)c1 | 97 | 31 | 0
42 | CC(Oc1cccc(Cl)c1)C(=O)N1CCc2ccccc21 (stereo unspecified) | 94 | 77 | 4

Row | Structure (SMILES) | Inhibition [1] [%] | Inhibition [2] [%] | Inhibition [3] [%]
43 | Brc1cccc(Nc2nccc(Nc3ccc(Oc4ccccc4)cc3)n2)c1.Cl | 89 | 5 | 0
44 | COc1ccc(NC(=O)[C@H](Cc2ccccc2)Nc2cc(C)nc(NCCc3ccccc3)n2)cc1.O=C(O)C(F)(F)F | 98 | 83 | 6
45 | CS(=O)(=O)O.O=[N+]([O-])c1ccc(CNCCCCCCNCc2ccc([N+](=O)[O-])c3ccccc23)c2ccccc12 | 100 | 98 | 88
46 | CC1CCCCC1N(C)C1CCN(CCCNC(=O)C=Cc2ccc(Cl)cc2Cl)CC1 (stereo unspecified) | 100 | 59 | 53
47 | CCc1cc2c(N)nc(N)nc2nc1-c1ccccc1 | 91 | 0 | 18
48 | Cc1cc(Nc2ccc(Oc3ccc(Cl)cc3)cc2)nc(N)n1 | 100 | 71 | 49
49 | Br.CC(C)(C)c1ccc(Cn2c(=N)n(CC(=O)c3ccc(-c4ccccc4)cc3)c3ccccc32)cc1 | 98 | 50 | 63
50 | CCCCCCCN1CC[C@@H](CCCc2ccnc3ccc(OC)cc23)[C@@H](CCN)C1.O=C(O)C(=O)O | 100 | 11 | 50
51 | COCC(C)n1c(C)cc(C(=O)CSc2nnc(Nc3ccccc3)s2)c1C (stereo unspecified) | 97 | 98 | 0
52 | Cc1ccc(NC(=O)c2ccc(N3CCN(c4ccncc4)CC3)cn2)cc1F.O=C(O)C(F)(F)F | 98 | 77 | 2
53 | N#Cc1cccc(NC(=O)Nc2ccc(CC(=O)N3CCc4cc(Cl)c(N5CCN(C/C=C/c6ccccc6)CC5)cc43)cc2)c1 | 91 | 61 | 0
54 | CCOc1cc(C2C(C(=O)OC(C)C)=C(C)NC3=C2C(=O)CC(c2ccc(Cl)cc2)C3)ccc1OC(C)=O (stereo unspecified) | 90 | 20 | 16
55 | CCNc1cc(C)nc(Nc2ccc(NS(=O)(=O)c3cc(OC)ccc3OC)cc2)n1 | 100 | 36 | 56
56 | CN(CCN)Cc1cccc(-c2ccc(-c3nc4cc(C(F)(F)F)ccc4[nH]3)s2)c1.O=C(O)C(F)(F)F | 100 | 92 | 27
57 | O=C(Nc1ccc(OC2CCN(Cc3ccc(F)cc3)C2)c(Cl)c1)c1cccs1.O=C(O)C(F)(F)F (stereo unspecified) | 98 | 97 | 21
58 | c1csc(-c2ccc3c(c2)CC(NCc2c[nH]c4cnccc24)C3)c1 (stereo unspecified) | 100 | 34 | 9
59 | COc1ccc2nccc([C@@H](O)CN3CCC(NC(=O)/C=C/c4cccc(-c5ccccc5)c4)CC3)c2c1 | 98 | 83 | 12
60 | Cc1cccc2nc(-c3ccc(-c4ccc(CN5CCN(c6ccncc6)CC5)cc4)s3)[nH]c12.O=C(O)C(F)(F)F | 100 | 98 | 85
61 | O=C(Nc1ccc(Cl)c(Cl)c1)Nc1ccc2c(c1)CCNCC2.O=C(O)C(F)(F)F | 86 | 37 | 13
62 | CCCCCCCN(Cc1ccc(OC(C)(C)C(=O)OCC)cc1)C(=O)Nc1ccccc1OC(F)(F)F | 95 | 68 | 0
